# Among all 16,000 compounds or so, about 5,800 (36%) were called active. About 23% were inconclusive and are not listed. The call rests on the fitted dose curve; in most records, active means well fitted curve in the direction sought with a large enough effect; inconclusive means small, poorly fitted or top-dose-only effect, or effect the other way; inactive means no such curve, though single readings can be large or run the other way. This is one part of the list.
# Target: Cytochrome P450 2C19 (Homo sapiens) (UniProt P33261)
# Sequence (P33261 whole entry, looked up): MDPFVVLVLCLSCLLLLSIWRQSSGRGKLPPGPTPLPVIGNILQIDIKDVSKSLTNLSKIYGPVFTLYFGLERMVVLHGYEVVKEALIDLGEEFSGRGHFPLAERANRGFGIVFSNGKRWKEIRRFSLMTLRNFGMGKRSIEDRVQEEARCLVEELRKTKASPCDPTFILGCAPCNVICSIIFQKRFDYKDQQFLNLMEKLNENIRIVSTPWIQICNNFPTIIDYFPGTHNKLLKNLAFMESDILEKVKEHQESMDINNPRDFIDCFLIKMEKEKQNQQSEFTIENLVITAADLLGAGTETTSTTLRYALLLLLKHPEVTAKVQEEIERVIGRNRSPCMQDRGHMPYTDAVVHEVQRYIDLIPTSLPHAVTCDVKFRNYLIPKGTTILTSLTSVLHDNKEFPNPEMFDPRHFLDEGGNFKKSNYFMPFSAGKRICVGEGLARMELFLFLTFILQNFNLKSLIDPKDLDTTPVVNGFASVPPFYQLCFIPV
# Assay: Cytochrome panel assay with activity outcomes
# Settings: recombinant CYP, pro-luciferin dealkylation, luminescence, p450-cyp2c19; series mostly up to 57.1 µM; activity, negative = inhibition: at the top concentration
# On the % scale 0 is the no-effect control and ±100 the full control effect.
Compound,AC50,"activity, negative = inhibition"
COc1ccc(NC(=O)COC(=O)c2c(-c3ccccc3)noc2C)cc1,8.91 µM (active),–
Nc1nonc1-c1noc(CCCN2C(=O)c3ccccc3C2=O)n1,3.98 µM (active),–
CCc1ccc(OCC(=O)OC2CCS(=O)(=O)C2)cc1 (configuration not stated),–,-23.3% (inactive)
O=C(c1cc(C(F)(F)F)cc(C(F)(F)F)c1)N1CCC2(CC1)CN(c1ccccn1)C2,–,1.83% (inactive)
CCS(=O)(=O)N1CCC(C(=O)NCCCOC)CC1,–,-13.8% (inactive)
CN[C@@H]1[C@H](O[C@H]2[C@@H](O[C@@H]3[C@@H](O)[C@@H](O)[C@@H](N=C(N)N)[C@@H](O)[C@@H]3N=C(N)N)O[C@@H](C)[C@]2(O)CO)O[C@H](CO)[C@@H](O)[C@@H]1O,–,18.4% [at 25.6 µM] (inactive)
Cc1noc(C)c1-c1cncnc1NC1CC1,–,-20.9% (inactive)
COc1ccc(-n2c(=O)c(-c3cc(F)cc(F)c3)nc3cnc(N4CCOCC4)nc32)cc1,–,-21.1% (inactive)
COc1cccc(C(=O)N(Cc2ccccc2)Cc2cc3cc4c(cc3[nH]c2=O)OCCO4)c1,15.8 µM (active),–
CC(C)c1ccc(/C=C2\C=C(c3ccc4ccccc4c3)OC2=O)cc1,–,-31.6% [at 11.4 µM] (inactive)
c1ccc2c(Nc3ccncc3)nc(-c3ccoc3)nc2c1,20 µM (active),–
C[N+](C)(C)/N=C\c1ccc(O)c(O)c1,–,12.7% [at 11.4 µM] (inactive)
CCOc1ccc(C(CC(=O)O)NC(=O)COc2ccccc2)cc1 (configuration not stated),–,-6.04% (inactive)
O=C(Nc1cc(Sc2ccccn2)cc([N+](=O)[O-])c1)c1ccc(Cl)cc1,3.16 µM (active),–
Cc1[nH]nc2nc(SCC(=O)NCC3CCCO3)n(-c3ccc(Br)cc3)c(=N)c12 (configuration not stated),11.2 µM (active),–
CC(C)NC(=O)N1CC[C@@]2(CCCN(C(=O)c3cccn3C)C2)C1,–,23% (inactive)
O=C(NNS(=O)(=O)c1ccc(Cl)cc1)c1cnn(-c2ccccc2)c1-n1cccc1,1.12 µM (active),–
Fc1ccccc1OCCCCSc1ncccn1,3.98 µM (active),–
c1ccc(-c2nc(NCCCn3ccnc3)c3oc4ccccc4c3n2)cc1,0.158 µM (active),–
CO[C@@H]1/C=C\CC(=O)N[C@@H](C)C(=O)OC[C@@H](OC)[C@H](C)/C=C\CC(=O)OC[C@H]1C,–,-30.6% [at 11.4 µM] (inactive)
Cc1ccccc1C(=O)c1cccn1CC(=O)NCc1ccco1,11.2 µM (active),–

Compound,AC50,"activity, negative = inhibition"
CC1=CC2=NC(=O)CC(C)(C(=O)N(CC(=O)NC(C)(C)C)Cc3cccs3)N2C=C1 (configuration not stated),–,-5.57% (inactive)
O=S(=O)(CC(O)COc1ccccc1Cl)c1ccccc1 (configuration not stated),7.08 µM (active),–
Cc1[nH]nc(Nc2ccccc2)c1[N+](=O)[O-],14.1 µM (active),–
CC(C)C(NS(=O)(=O)c1cccs1)C(=O)NCCN1CCN(c2ccccc2)CC1 (configuration not stated),14.1 µM (active),–
O=C(CSc1nnc(-c2ccncc2)n1Cc1ccccc1)Nc1nccs1,1.78 µM (active),–
CN(C)Cc1cc(Cl)c(O)c(CN(C)C)c1,–,2.46% [at 11.4 µM] (inactive)
Cc1c(C(=O)Nc2ccc(OCc3ccccc3)cc2)cccc1[N+](=O)[O-],–,42.2% (inactive)
CCn1c(=N)c(S(=O)(=O)c2ccc(F)cc2)cc2c(=O)n3ccccc3nc21,8.91 µM (active),–
C=CCSc1nc2ccccc2c(=O)n1Cc1ccco1,1 µM (active),–
COc1ccc(N2CCN(C(=O)CSc3nnc4c5cc(C)ccc5n(C)c4n3)CC2)cc1,1 µM (active),–
CC(=O)SC[C@@H](Cc1ccccc1)C(=O)NCC(=O)OCc1ccccc1,0.126 µM (active),–
O=c1[nH]c2[nH]c(=S)[nH]c(=S)c2[nH]1,0.631 µM (active),–
COc1cccc(C(=O)N(C)c2nnc(-c3ccncc3)s2)c1,0.0501 µM (active),–
Cc1ccc(Oc2ncc(CN3CCOCC3)s2)cc1,1.78 µM (active),–
CCCCNC(=O)[C@@H]1Cc2ccccc2N1C(=O)[C@H](N)CC,–,6.24% (inactive)
Clc1ccccc1-c1nc(NC2CCNCC2)c2ccccc2n1,–,4.11% (inactive)
COc1ccc(-c2cc([C@H](O)[C@@H]3CCCCN3)c3ccccc3n2)cc1,3.98 µM (active),–
N#Cc1cccc(-c2cncnc2NCc2cccs2)c1,7.94 µM (active),–
CCNc1ncc2nc(-c3ccc(OC)cc3)c(=O)n(-c3ccc(OC)cc3)c2n1,–,9.96% (inactive)
CCOC(=O)/C(C(N)=NCCCO)=C(/O)c1ccccc1,–,-17.8% (inactive)
O[C@@H](C1=C/C(=C\c2ccncc2)c2ccccc21)c1ccncc1,0.158 µM (active),–

Compound,AC50,"activity, negative = inhibition"
C[C@@H]1C[C@@H]2[C@H]3CCC4=CC(=O)C=C[C@]4(C)[C@]3(Cl)[C@@H](O)C[C@@]2(C)[C@@]1(O)C(=O)CO,–,15.2% (inactive)
Cc1cc(C)n2nc(SCN3C(=O)c4ccccc4C3=O)nc2n1,2.51 µM (active),–
CCOC(=O)CSC1=C(C#N)C(C)C2=C(CCCC2=O)N1 (configuration not stated),0.708 µM (active),–
Cc1ccc(Nc2nc(-c3sc(NC(=O)c4cccc(Cl)c4)nc3C)cs2)cc1,1.41 µM (active),–
COc1c(/C=N/Nc2ccc([N+](=O)[O-])cc2[N+](=O)[O-])c(C)nn1-c1ccccc1,–,-25.7% (inactive)
CCOC(=O)C(C)Sc1nnc(CNC(=O)c2ccc(OC)cc2)n1C1CCCCC1 (configuration not stated),5.01 µM (active),–
COc1cc(C(=O)NC(=S)Nc2ccc3oc(=O)ccc3c2)cc(OC)c1OC,–,-15% (inactive)
CCS(=O)(=O)N1CCC(C(=O)NCCN2CCN(Cc3ccccc3)CC2)CC1,–,-5.92% (inactive)
Cc1cccc(C(CC(=O)N2CCCC2)c2ccccc2)c1O (configuration not stated),1.41 µM (active),–
COc1cc(CNC(=O)CCCC/C=C\C(C)C)ccc1O,7.94 µM (active),–
O=C(N/N=C1/C[C@@H](O)[C@@H](O)[C@@H]2[C@H]3C(=O)N(c4ccc(F)cc4F)C(=O)[C@@H]3CC[C@H]12)OCc1ccccc1,–,-27.3% [at 11.4 µM] (inactive)
Cc1ccc(C)c(C(=N)c2ccccc2Cc2ccccc2)c1,1 µM (active),–
CC(=O)N1CCC2(CC1)CN(Cc1ccccc1)C2,–,8.15% (inactive)
CC(C)c1nnc(-c2ccc(Cl)cc2)c(N(C)C)n1,2.51 µM (active),–
O=C(CN1C(=O)c2ccccc2S1(=O)=O)Nc1ccccc1,–,-22% (inactive)
Cn1c(Sc2ccc(-c3cccnc3)n2C)ccc1-c1cccnc1,1 µM (active),–
CCC(=O)Nc1c2c(nc3c1CCC3)CCCC2,–,-14.8% (inactive)
CN1CC[C@@]2(CCCN(C(=O)c3cc(C(F)(F)F)cc(C(F)(F)F)c3)C2)C1,–,12.7% (inactive)
COc1ccc(NC(=O)N2CCC3(CC2)CCN(C(=O)c2ccco2)CC3)cc1,–,-11% (inactive)
Cc1cnc(CNc2ncnc3ccc(-c4ccc(N(C)C)cc4)cc23)cn1,15.8 µM (active),–

# — PubChem BioAssay AID1851 (National Center for Advancing Translational Sciences (NCATS), 2009)
